Results filed as inconclusive are left out. Active and inactive are the calls of the source. Calls follow the shape of the dose curve; as a rule, active = well fitted curve in the direction sought with a large enough effect; inconclusive = small, poorly fitted or top-dose-only effect, or another doubt; inactive = no such curve, though single readings can be large; an effect the other way counts as inactive or inconclusive.

Test [1] has as its target Voltage-gated inwardly rectifying potassium channel KCNH2 (Homo sapiens) (UniProt Q12809). The test can be described thus: qHTS Assay for Small Molecule Inhibitors of the Human hERG Channel Activity (AID 588834).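 Also: lower thallium flux fluorescence means stronger hERG block; nearly all actives have a fitted effect of over 50% in size.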 A digest of the protocol:
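Thallium serves as surrogate for K+ influx through BacMam-delivered hERG in U2OS cells. Compounds are added for about 10 minutes after dye loading; stimulation buffer then starts flux, monitored kinetically on FDSS.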

A short description of test [2]: S16 Schwann cell viability assay (CellTiter-Glo assay) (AID 624031). Also: nearly all actives have a fitted effect of over 70% in size. The method, boiled down: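 Luminescent ATP read-out (CellTiter-Glo) after 24 h compound exposure of native S16 rat Schwann cells at 37 °C. Signals were normalized between cell-free wells and DMSO-treated cells, set as 0% activity.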
Background: In ATP-based viability assays light output follows the ATP content of the culture.

A short description of test [3]: S16 Schwann cell PMP22 intronic element firefly luciferase assay (AID 624032). Also: nearly all actives have a fitted effect of over 30% in size. The method, boiled down:
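Luciferase reporter of PMP22 intronic-element expression in stably transfected S16 rat Schwann cells, read by ONE-Glo luminescence after 24 h compound exposure at 37 C. Activity scaled between DMSO (0%) and positive-control PTC124; concentration-effect curves quality-classified.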

The target in test [4] is Luciferin 4-monooxygenase (Photinus pyralis) (UniProt P08659). The test can be described thus: Biochemical firefly luciferase enzyme assay for NPC (AID 624030). Also: nearly all actives have a fitted effect of over 70% in size. The method, boiled down:
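Direct inhibition of firefly luciferase enzyme (10 nM final, 50 mM Tris Acetate) assessed by luminescence within 5 minutes. Percent activity scaled between DMSO and PTC124 positive control, with concentration-effect curves classified by fit quality and response.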
Potency is read from the fitted curve at half-maximal effect.

Voltage-gated inwardly rectifying potassium channel KCNH2 (Homo sapiens), sequence (Q12809 whole entry, looked up): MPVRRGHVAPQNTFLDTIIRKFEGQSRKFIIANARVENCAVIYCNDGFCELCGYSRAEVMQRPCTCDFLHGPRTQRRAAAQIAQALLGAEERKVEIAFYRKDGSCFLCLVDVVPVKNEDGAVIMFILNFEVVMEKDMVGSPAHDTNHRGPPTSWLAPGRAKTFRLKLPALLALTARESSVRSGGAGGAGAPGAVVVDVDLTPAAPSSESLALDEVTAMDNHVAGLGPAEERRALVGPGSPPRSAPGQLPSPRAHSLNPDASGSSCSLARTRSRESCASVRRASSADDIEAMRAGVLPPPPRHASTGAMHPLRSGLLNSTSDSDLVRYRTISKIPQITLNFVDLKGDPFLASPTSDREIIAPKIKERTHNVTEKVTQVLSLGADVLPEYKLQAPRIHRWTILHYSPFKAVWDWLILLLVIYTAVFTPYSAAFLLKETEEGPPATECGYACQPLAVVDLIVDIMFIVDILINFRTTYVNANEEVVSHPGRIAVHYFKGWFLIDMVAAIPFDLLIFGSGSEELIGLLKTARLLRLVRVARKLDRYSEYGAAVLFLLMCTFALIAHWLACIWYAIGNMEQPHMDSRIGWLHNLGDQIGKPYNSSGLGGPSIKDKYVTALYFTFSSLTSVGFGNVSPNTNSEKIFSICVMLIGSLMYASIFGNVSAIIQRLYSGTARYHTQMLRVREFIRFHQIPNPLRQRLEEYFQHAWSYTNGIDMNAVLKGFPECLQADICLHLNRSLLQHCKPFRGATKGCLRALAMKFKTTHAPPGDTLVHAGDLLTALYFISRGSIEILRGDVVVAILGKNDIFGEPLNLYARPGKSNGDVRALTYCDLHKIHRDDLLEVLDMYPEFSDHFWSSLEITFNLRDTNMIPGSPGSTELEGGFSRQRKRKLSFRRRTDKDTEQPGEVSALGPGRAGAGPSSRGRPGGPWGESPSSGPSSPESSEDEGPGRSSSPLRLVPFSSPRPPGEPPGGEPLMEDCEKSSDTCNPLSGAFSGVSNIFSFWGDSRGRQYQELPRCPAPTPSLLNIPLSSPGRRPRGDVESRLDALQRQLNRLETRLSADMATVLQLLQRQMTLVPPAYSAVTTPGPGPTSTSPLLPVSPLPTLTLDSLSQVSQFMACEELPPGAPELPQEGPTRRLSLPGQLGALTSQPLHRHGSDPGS
Luciferin 4-monooxygenase (Photinus pyralis), sequence (P08659 whole entry, looked up): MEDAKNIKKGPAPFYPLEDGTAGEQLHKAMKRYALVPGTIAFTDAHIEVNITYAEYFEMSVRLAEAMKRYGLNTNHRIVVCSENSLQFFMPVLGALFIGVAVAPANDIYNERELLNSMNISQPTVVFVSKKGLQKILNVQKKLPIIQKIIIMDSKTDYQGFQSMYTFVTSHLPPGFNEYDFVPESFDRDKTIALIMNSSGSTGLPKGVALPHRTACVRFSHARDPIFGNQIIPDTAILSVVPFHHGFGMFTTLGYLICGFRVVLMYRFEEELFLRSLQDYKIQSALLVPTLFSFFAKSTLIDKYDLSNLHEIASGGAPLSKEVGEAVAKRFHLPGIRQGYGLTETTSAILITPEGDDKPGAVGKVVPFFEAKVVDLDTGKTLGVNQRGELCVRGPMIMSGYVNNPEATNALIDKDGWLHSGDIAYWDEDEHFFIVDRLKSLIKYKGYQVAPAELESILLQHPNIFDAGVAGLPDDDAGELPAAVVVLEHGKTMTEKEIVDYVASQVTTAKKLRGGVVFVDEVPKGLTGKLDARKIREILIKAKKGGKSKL

For `CC(NNC(=O)c1ccccc1)c1ccccc1` (stereo not given), the Potency entry in test [1], in test [2] and in test [3] was “inactive” each time.

In the case of `COC(C(=O)C(O)C(C)O)C1Cc2cc3cc(OC4CC(OC5CC(O)C(O)C(C)O5)C(O)C(C)O4)c(C)c(O)c3c(O)c2C(=O)C1OC1CC(OC2CC(OC3CC(C)(O)C(O)C(C)O3)C(O)C(C)O2)C(O)C(C)O1` (stereo not given), the Potency entry in test [2] and in test [3] was “inactive” each time.

Consider `CC[C@@]1(O)C(=O)OCc2c1cc1n(c2=O)Cc2cc3c([N+](=O)[O-])cccc3nc2-1`, for which the Potency result in test [1] and in test [4] was “inactive” in each case. Also, in test [3], the Potency is 0.203 µM (active).

Take `O=C(Nc1ccc(Br)cc1)c1cc(Br)c(Br)s1`: the Potency in test [4] was 16.1 µM (active). Besides, the Potency entry in test [3] was “inactive”.

With `CC(=O)Oc1cc(C)c(OC(C)=O)c2ccccc12`, the Potency entry in test [1] and in test [4] was “inactive” in each case. Moreover, in test [3], the Potency was 28.7 µM (active).

On to `CCCC(=O)Nc1ncnc2c1ncn2C1OC2COP(=O)(O)OC2C1OC(=O)CCC` (stereo not given), for which the Potency result in test [1], in test [4] and in test [2] was “inactive” throughout. For the same molecule, in test [3], the Potency is 5.73 µM (active).

Consider `COCC(=O)Nc1cc(Sc2ccccc2)ccc1N=C(NC(=O)OC)NC(=O)OC`, for which the Potency entry in test [4] and in test [3] was “inactive” throughout.

Regarding `CCCCCCCCCCCCCC[n+]1ccc(C)cc1`, in test [4], the Potency entry was “inactive”. Further, the Potency in test [3] was 2.56 µM (active).

For `C[C@@H]1CCC2[C@@H](C)[C@@H](O)O[C@@H]3O[C@@]4(C)CC[C@@H]1[C@@]23OO4` (stereo not given in full), the Potency entry in test [1], in test [4] and in test [2] was “inactive” throughout. The Potency in test [3] was 1.02 µM (active).

As for `CCC(=O)NCCC1CCc2ccc3c(c21)CCO3` (stereo not given), the Potency entry in test [4], in test [2] and in test [3] was “inactive” each time.

`CCCCCCCCCCCCCCCC(=O)OCC(COC(=O)CCCCCCCCCCCCCCC)OC(=O)CCCCCCCCCCCCCCC`: the Potency result in test [1], in test [4], in test [2] and in test [3] was “inactive” throughout.

For the molecule `CC(Cc1ccc(O)c(O)c1)C(C)Cc1ccc(O)c(O)c1` (stereo not given), the Potency entry in test [1] and in test [2] was “inactive” each time. The Potency in test [3] was 8.09 µM (active).

With `C#C[C@]1(O)CC[C@H]2[C@@H]3CCC4=CCCC[C@@H]4[C@H]3C(=C)C[C@@]21CC`, the Potency result in test [4] and in test [3] was “inactive” in each case.

With `Clc1cc(Cl)c(OCC#CI)cc1Cl`, the Potency was 25.6 µM (active) in test [2] and 28.7 µM (active) in test [3].

Regarding `CC1=C(/C=C/C(C)=C/C=C/C(C)=C/C=C/C=C(C)/C=C/C=C(C)/C=C/C2=C(C)CCCC2(C)C)C(C)(C)CCC1`, the Potency entry in test [4], in test [2] and in test [3] was “inactive” each time.

`Nc1ncnc2c1ncn2[C@@H]1O[C@H](COP(=O)(O)OP(=O)(O)OP(=O)(O)O)[C@@H](O)[C@H]1O`: the Potency entry in test [1], in test [2] and in test [3] was “inactive” each time.

`CN(C)CCCN1c2ccccc2C(C)(C)c2ccccc21`: the Potency entry in test [4] and in test [3] was “inactive” in each case. The Potency in test [2] is 28.7 µM (active).

For `CCCCC(C)(O)C/C=C/[C@H]1[C@H](O)CC(=O)[C@@H]1CCCCCCC(=O)OC` (stereo not given in full), the Potency result in test [4] and in test [2] was “inactive” throughout. Also, the Potency in test [3] was 0.181 µM (active).

As for `CCCCCCCCCCCCCCCCCCOP(=O)([O-])OC1CC[N+](C)(C)CC1`, in test [4], the Potency entry was “inactive”.

Consider `C=C1C(=CC=C2CCC[C@@]3(C)[C@@H]2CC[C@H]3[C@H](C)CCCC(C)C)C[C@@H](O)C[C@@H]1O`, for which, in test [1], the Potency result was “inactive”. Also, the Potency in test [3] was 0.0287 µM (active).

Take `CN1C(=O)CN2CCc3ccccc3C2c2cc(Cl)ccc21` (stereo not given): the Potency entry in test [4], in test [2] and in test [3] was “inactive” throughout.

As to `CCCCCCCCCCCC[n+]1ccc2ccccc2c1`, the Potency was 3.16 µM (active) in test [1], 16.1 µM (active) in test [2] and 0.907 µM (active) in test [3]. The Potency result in test [4] was “inactive”.

Turning to `CCCC(=O)O[C@]1(C(=O)CCl)[C@H](C)C[C@@H]2[C@H]3CCC4=CC(=O)C=C[C@]4(C)[C@@]3(F)C(=O)C[C@@]21C`, the Potency result in test [4], in test [2] and in test [3] was “inactive” in each case.

Turning to `O=C(COc1ccc(Cl)cc1)OCCNC12CC3CC(CC(C3)C1)C2`, the Potency result in test [4], in test [2] and in test [3] was “inactive” each time.

`Nc1c(Br)cc(Br)cc1CNC1CCC(O)CC1` (stereo not given): the Potency entry in test [1], in test [4], in test [2] and in test [3] was “inactive” in each case.

In the case of `CC1(C)S[C@@H]2[C@H](NC(=O)[C@@H](NC(=O)N3CCNC3=O)c3ccccc3)C(=O)N2[C@H]1C(=O)O`, the Potency entry in test [4], in test [2] and in test [3] was “inactive” throughout.

For `OC[C@H]1O[C@@H](n2cnc3c2NC=NC[C@H]3O)C[C@@H]1O`, the Potency entry in test [4] is “inactive”.

For the molecule `CCN(CC)Cc1cc(Nc2ccnc3cc(Cl)ccc23)ccc1O`, the Potency result in test [4] and in test [2] was “inactive” each time.

Consider `C=CCSSSCC=C`, for which the Potency entry in test [1], in test [4] and in test [3] was “inactive” in each case.

The record behind these values is PubChem BioAssay (NCATS).
